Measured values published in PubChem BioAssay (NCATS).
Results filed as inconclusive are left out. Active and inactive are the calls of the source. Calls follow the shape of the dose curve; as a rule, active = well fitted cell-killing curve with a large enough effect; inconclusive = small, poorly fitted or top-dose-only effect, or effect the other way; inactive = no such curve, though single readings can be large or run the other way.

Columns and labels:
[1] = Quantitative High-Throughput drug screen in 47 multiple myeloma cell lines against the NCATS MIPE library collection: XG1_PLB cell viability assay (AID 1919866); also: nearly all actives have a fitted effect of over 35% in size
Outline: (§1)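 qHTS format: cells plated (500/well), pin-dosed with MIPE 4.0 compounds, kept 48 h at 37 °C. Readout was CellTiter-Glo luminescence, median RLU.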

[2] = Quantitative High-Throughput drug screen in 47 multiple myeloma cell lines against the NCATS MIPE library collection: VP6_DJ cell viability assay (AID 1919867); also: nearly all actives have a fitted effect of over 40% in size
Outline: as §1

[3] = Quantitative High-Throughput drug screen in 47 multiple myeloma cell lines against the NCATS MIPE library collection: UTMC2_PLB cell viability assay (AID 1919868); conditions: CellTiter-Glo ATP luminescence, 48 h; viability (% of DMSO control): at 45.8 µM (top of the series); also: nearly all actives have a fitted effect of over 55% in size
Outline: as §1

[4] = Quantitative High-Throughput drug screen in 47 multiple myeloma cell lines against the NCATS MIPE library collection: PE2_PLB cell viability assay (AID 1919869); also: nearly all actives have a fitted effect of over 35% in size
Outline: as §1

[5] = Quantitative High-Throughput drug screen in 47 multiple myeloma cell lines against the NCATS MIPE library collection: PCM6_Riken cell viability assay (AID 1919870); also: nearly all actives have a fitted effect of over 30% in size
Outline: as §1

[6] = Quantitative High-Throughput drug screen in 47 multiple myeloma cell lines against the NCATS MIPE library collection: RPMI8226_ATCC cell viability assay (AID 1919871); also: nearly all actives have a fitted effect of over 30% in size
Outline: as §1

[7] = Quantitative High-Throughput drug screen in 47 multiple myeloma cell lines against the NCATS MIPE library collection: OPM2_DSMZ cell viability assay (AID 1919872); also: nearly all actives have a fitted effect of over 30% in size
Outline: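 Approved and investigational drugs from MIPE 4.0 were added by pin tool to 500 cells per well. After 48 hours at 37C, ATP-based CellTiter-Glo luminescence indicated remaining viability.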

[8] = Quantitative High-Throughput drug screen in 47 multiple myeloma cell lines against the NCATS MIPE library collection: KMS11_JCRBsus cell viability assay (AID 1919873); also: nearly all actives have a fitted effect of over 50% in size
Outline: as §1

[9] = Quantitative High-Throughput drug screen in 47 multiple myeloma cell lines against the NCATS MIPE library collection: KMS28BM_JCRB cell viability assay (AID 1919874); also: nearly all actives have a fitted effect of over 35% in size
Outline: as §1
Potency is read from the fitted curve at half-maximal effect.

Structure (SMILES)	Potency [1]	Potency [2]	Potency [3]	Potency [4]	Potency [5]	Potency [6]	Potency [7]	Potency [8]	Potency [9]
Cc1[nH]c(C=C2C(=O)Nc3ccc(S(=O)(=O)N(C)c4cccc(Cl)c4)cc32)c(C)c1C(=O)N1CCN(C)CC1	11.8 µM (active)	13.2 µM (active)	11.8 µM (active)	16.6 µM (active)	14.8 µM (active)	23.5 µM (active)	20.9 µM (active)	11.8 µM (active)	16.6 µM (active)
CC(C)CN(C[C@@H](O)[C@H](Cc1ccccc1)NC(=O)O[C@H]1CO[C@H]2OCC[C@H]21)S(=O)(=O)c1ccc(N)cc1	16.6 µM (active)	8.33 µM (active)	13.2 µM (active)	inactive	4.69 µM (active)	–	inactive	9.35 µM (active)	–
CC(C)(C)c1nc(-c2cccc(NS(=O)(=O)c3c(F)cccc3F)c2F)c(-c2ccnc(N)n2)s1	10.5 µM (active)	2.96 µM (active)	inactive	5.9 µM (active)	–	13.2 µM (active)	3.32 µM (active)	–	inactive
Cc1cnc(Nc2cccc(CN3CCOCC3)c2)nc1Nc1cccc(S(=O)(=O)NC(C)(C)C)c1	1.05 µM (active)	2.96 µM (active)	1.18 µM (active)	1.87 µM (active)	6.62 µM (active)	–	9.35 µM (active)	–	–
Cc1nc(NC(=O)N2CCC[C@@H]2C(N)=O)sc1-c1csc(C(C)(C)C)n1	3.32 µM (active)	0.264 µM (active)	–	5.9 µM (active)	4.69 µM (active)	–	–	–	–
CC1=C(CC(=O)O)c2cc(F)ccc2C1=Cc1ccc(S(C)=O)cc1 (stereo not drawn)	0.935 µM (active)	7.43 µM (active)	18.7 µM (active)	20.9 µM (active)	–	–	inactive	3.72 µM (active)	9.35 µM (active)
CNc1nc(-c2ccc3c(N)n[nH]c3c2)cc(N2C[C@@H](C(=O)NC3CCCCC3)CC[C@@H]2C)n1	20.9 µM (active)	5.9 µM (active)	–	6.62 µM (active)	18.7 µM (active)	–	23.5 µM (active)	5.26 µM (active)	23.5 µM (active)
OC1CCC(Nc2ncc3nc(Nc4c(F)cc(F)cc4F)n([C@@H]4CCOC4)c3n2)CC1 (stereo partly drawn)	13.2 µM (active)	11.8 µM (active)	inactive	–	18.7 µM (active)	–	–	–	–
COc1cccc(OC)c1-c1cc(C(=O)NC2(C(=O)O)C3CC4CC(C3)CC2C4)nn1-c1ccnc2cc(Cl)ccc12 (stereo not drawn)	inactive	inactive	inactive	inactive	–	inactive	–	inactive	–
COC1CCC(C(=O)c2ccc3nc4c(cc3c2)CCCO4)CC1 (stereo not drawn)	14.8 µM (active)	13.2 µM (active)	–	18.7 µM (active)	16.6 µM (active)	–	23.5 µM (active)	20.9 µM (active)	–
O=S(=O)(O)c1ccc2cc(N=Nc3cc(S(=O)(=O)O)c4cccnc4c3O)ccc2c1	5.9 µM (active)	16.6 µM (active)	–	3.32 µM (active)	–	16.6 µM (active)	inactive	–	1.87 µM (active)
CN(C)CCOc1ccc(C(=C(CCCl)c2ccccc2)c2ccccc2)cc1	2.96 µM (active)	inactive	inactive	–	3.72 µM (active)	26.4 µM (active)	inactive	inactive	–
CCc1cccc(CC)c1NC(=O)N1Cc2[nH]nc(NC(=O)c3ccc(N4CCN(C)CC4)cc3)c2C1	0.935 µM (active)	5.9 µM (active)	0.743 µM (active)	20.9 µM (active)	–	–	–	1.05 µM (active)	1.18 µM (active)
O=C(CCCN1CCN(c2ccc(F)cc2)CC1)NC1c2ccccc2CSc2ccccc21 (stereo not drawn)	11.8 µM (active)	7.43 µM (active)	–	13.2 µM (active)	14.8 µM (active)	–	–	10.5 µM (active)	11.8 µM (active)
COc1ccc2c(c1)CC[C@H]1[C@@H]2CC[C@]2(C)[C@@H](NCCCCCCN3C(=O)C=CC3=O)CC[C@H]12	inactive	inactive	–	inactive	inactive	–	–	inactive	inactive
Nc1ncnc2c1ncn2[C@@H]1O[C@H](CO)[C@@H](O)[C@@H]1O	0.935 µM (active)	0.166 µM (active)	–	14.8 µM (active)	1.18 µM (active)	inactive	–	5.26 µM (active)	0.935 µM (active)
COc1ccc2nc3cc(Cl)ccc3c(Nc3cc(CN4CCCC4)c(O)c(CN4CCCC4)c3)c2n1	18.7 µM (active)	9.35 µM (active)	–	18.7 µM (active)	16.6 µM (active)	18.7 µM (active)	–	16.6 µM (active)	23.5 µM (active)
C[C@H]1O[C@@H](n2cc(F)c(=O)[nH]c2=O)[C@H](O)[C@H]1O	8.33 µM (active)	0.59 µM (active)	–	1.87 µM (active)	8.33 µM (active)	9.35 µM (active)	inactive	7.43 µM (active)	inactive

Structure (SMILES)	Potency [1]	Potency [2]	Potency [3]	Potency [4]	Potency [5]	Potency [6]	Potency [7]	Potency [8]	Potency [9]
NCc1c[nH]c(=S)n1[C@H]1CCc2c(F)cc(F)cc2C1	9.35 µM (active)	3.32 µM (active)	–	16.6 µM (active)	2.96 µM (active)	26.4 µM (active)	–	20.9 µM (active)	20.9 µM (active)
C[C@@H]1CC=CC=CC=CC=C[C@@H](O[C@@H]2O[C@H](C)[C@@H](O)[C@H](N)[C@H]2O)C[C@@H]2O[C@](O)(C[C@@H](O)C[C@@H]3O[C@@H]3C=CC(=O)O1)C[C@H](O)[C@@H]2C(=O)O	4.69 µM (active)	10.5 µM (active)	–	9.35 µM (active)	16.6 µM (active)	–	–	16.6 µM (active)	20.9 µM (active)
CC1(C)OC2CC3C4CC(F)C5=CC(=O)C=CC5(C)C4C(O)CC3(C)[C@]2(C(=O)CO)O1 (stereo partly drawn)	inactive	3.32 µM (active)	inactive	–	inactive	0.0118 µM (active)	inactive	0.0264 µM (active)	inactive
CN1CCN(c2cccc(Nc3nc4c(-c5ccc(S(C)(=O)=O)cc5)cccn4n3)c2)CC1	0.372 µM (active)	0.743 µM (active)	–	1.05 µM (active)	7.43 µM (active)	9.35 µM (active)	–	–	0.743 µM (active)
C[C@H]1[C@H](O)O[C@@H]2O[C@@]3(C)CC[C@@H]4[C@H](C)CC[C@@H]1[C@@]24OO3	3.72 µM (active)	1.48 µM (active)	–	2.35 µM (active)	–	1.32 µM (active)	–	1.66 µM (active)	–
Cc1ccc(NC(=O)c2ccc(CN3CCN(C)CC3)cc2)cc1Nc1nc(-c2cccnc2)cs1	13.2 µM (active)	8.33 µM (active)	–	11.8 µM (active)	4.18 µM (active)	18.7 µM (active)	–	10.5 µM (active)	20.9 µM (active)
c1cc(OCCN2CCCCC2)cc(-c2n[nH]c3ccc(-c4ncn[nH]4)cc23)c1	8.33 µM (active)	11.8 µM (active)	–	10.5 µM (active)	16.6 µM (active)	–	–	16.6 µM (active)	–
Cc1ccc(S(=O)(=O)Nc2nc3ccccc3nc2Nc2ccc3nsnc3c2)cc1	0.575 µM (active)	0.645 µM (active)	1.02 µM (active)	–	–	–	–	11.5 µM (active)	–
CCCCN(CCCC)CC(O)c1cc(Cl)cc2c1-c1ccc(Cl)cc1C2=Cc1ccc(Cl)cc1 (stereo not drawn)	23.5 µM (active)	23.5 µM (active)	–	20.9 µM (active)	–	–	–	–	–
O=C(C=Cc1ccc(O)cc1)c1ccc(O)cc1O	16.6 µM (active)	18.7 µM (active)	–	20.9 µM (active)	16.6 µM (active)	–	–	10.5 µM (active)	14.8 µM (active)
COc1cc(Cl)cn2c(-c3cccc(NC4CNC4)n3)cnc12	11.8 µM (active)	14.8 µM (active)	20.9 µM (active)	–	14.8 µM (active)	inactive	inactive	–	–
CCc1cc(-c2n[nH]c(C)c2-c2ccc3c(c2)OCCO3)c(O)cc1O	4.18 µM (active)	4.18 µM (active)	–	8.33 µM (active)	8.33 µM (active)	6.62 µM (active)	7.43 µM (active)	1.87 µM (active)	11.8 µM (active)
O=C(O)Cc1cccc(OCCCN(Cc2cccc(C(F)(F)F)c2Cl)CC(c2ccccc2)c2ccccc2)c1	20.9 µM (active)	16.6 µM (active)	–	16.6 µM (active)	18.7 µM (active)	23.5 µM (active)	inactive	–	–
O=c1[nH]nc(OCCCc2ccc(Cl)cc2)c(NCc2cccnc2)c1Br	9.35 µM (active)	9.35 µM (active)	–	9.35 µM (active)	4.69 µM (active)	20.9 µM (active)	23.5 µM (active)	5.26 µM (active)	20.9 µM (active)
COc1cc2c(cc1Cc1cccc(Cl)c1F)c(=O)c(C(=O)O)cn2[C@H](CO)C(C)C	18.7 µM (active)	10.5 µM (active)	–	23.5 µM (active)	16.6 µM (active)	14.8 µM (active)	–	2.96 µM (active)	–
CCN1CCN(c2ccc(Nc3cc(N(C)C(=O)Nc4c(Cl)c(OC)cc(OC)c4Cl)ncn3)cc2)CC1	11.8 µM (active)	23.5 µM (active)	–	inactive	–	inactive	0.209 µM (active)	inactive	inactive
CN(C)CCOc1ccc(-c2nc(-c3ccc4c(c3)CCC4=NO)c(-c3ccncc3)[nH]2)cc1	18.7 µM (active)	18.7 µM (active)	–	16.6 µM (active)	10.5 µM (active)	20.9 µM (active)	16.6 µM (active)	11.8 µM (active)	9.35 µM (active)
N#CC(c1ccc(Cl)cc1)c1c(Cl)cc(-n2ncc(=O)[nH]c2=O)cc1Cl (stereo not drawn)	18.7 µM (active)	20.9 µM (active)	–	18.7 µM (active)	23.5 µM (active)	–	inactive	–	inactive
